# Source: PubChem
# An excerpt weighted towards active compounds, which were near 19% of everything screened.
# DT40 TDP1 CPT: qHTS for Inhibitors of human tyrosyl-DNA phosphodiesterase 1 (TDP1): qHTS in cells in presence of CPT; chicken DT40 Tdp1-/-;hTDP1 cells + 20 nM CPT, ATP luminescence, 48 h; Potency, µM (titrated, usually from 46.2 µM), for inactives: at the highest dose activity change, negative = growth inhibition, most hits filed as inhibitors; AID 686979, 2013; actives 12% (n = 420,000); also: potency is read from the fitted curve at half-maximal effect; nearly all actives have a fitted effect of over 55% in size
#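 Chicken DT40 Tdp1-/- cells stably complemented with human TDP1 were seeded at 400 cells/well in medium containing 20 nM camptothecin, exposed to pin-transferred compounds, and grown at 37 °C for at least 48 hr. Viability was read as ATP luminescence.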
# Giardia killer: Small Molecules that selectively kill Giardia lamblia: qHTS | Giardia lamblia trophozoite viability | activity change, % at 7.66 µM, hits read low | actives 0.15% (n = 340,000) | AID 540267, 2011; in the data active = activity change below about -80%; inconclusive = between about -30% and that limit;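 also: parasites exposed to compound for two days anaerobically before the ATP read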
#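 Luminescent ATP signal served as the viability read-out, measured 15-30 min after adding ATP detection reagent to trophozoites that had been incubated with compounds for 48 hrs at 37 deg C anaerobically at 100 cells/well.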
# IL1B secr inh: qHTS for Inhibitors of Inflammasome Signaling: IL-1-beta AlphaLISA Primary Screen | THP-1 LPS/ATP IL-1B secretion, AlphaLISA, 16 h; stronger effect = lower value | activity change, % at 57.5 µM | actives 4.7% (n = 360,000); in the data active = activity change below about -50%; inconclusive = mostly about -30% to -49%
#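 Secreted IL-1B measured by AlphaLISA bead assay after 16 h compound exposure of THP-1 cells; compounds (final up to 57.5 uM) added 1 h before LPS (250 ng/mL) and ATP (1.25 mM) stimulation; lower signal means less secretion.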
# TDP1 block: qHTS Assay for Inhibitors of Tyrosyl-DNA Phosphodiesterase (TDP1); Potency, µM (series often up to 130 µM), without a hit: at the highest dose activity change, negative = inhibition, most hits filed as inhibitors; Tyrosyl-DNA phosphodiesterase 1 (Homo sapiens), Q9NUW8; recombinant TDP1, AlphaScreen DNA substrate cleavage; actives 0.28% (n = 350,000); AID 485290, 2010; also: potency is read from the fitted curve at half-maximal effect; nearly all actives have a fitted effect of over 40% in size
# Target sequence (Q9NUW8 whole entry, looked up): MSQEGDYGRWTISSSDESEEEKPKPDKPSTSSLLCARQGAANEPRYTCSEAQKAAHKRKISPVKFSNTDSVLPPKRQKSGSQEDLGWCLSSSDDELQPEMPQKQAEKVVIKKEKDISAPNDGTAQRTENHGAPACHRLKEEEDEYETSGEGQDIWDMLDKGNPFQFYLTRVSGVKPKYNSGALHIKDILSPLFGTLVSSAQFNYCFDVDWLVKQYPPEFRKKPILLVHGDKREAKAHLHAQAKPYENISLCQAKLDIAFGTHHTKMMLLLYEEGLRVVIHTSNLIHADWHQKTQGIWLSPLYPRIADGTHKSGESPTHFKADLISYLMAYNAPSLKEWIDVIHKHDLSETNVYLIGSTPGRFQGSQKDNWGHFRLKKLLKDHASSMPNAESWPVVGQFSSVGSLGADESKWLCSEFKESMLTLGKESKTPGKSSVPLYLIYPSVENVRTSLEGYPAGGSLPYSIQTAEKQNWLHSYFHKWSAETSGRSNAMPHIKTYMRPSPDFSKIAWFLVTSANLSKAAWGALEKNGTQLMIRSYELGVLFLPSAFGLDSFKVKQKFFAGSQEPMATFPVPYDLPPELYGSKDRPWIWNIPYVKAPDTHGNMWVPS
#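 Recombinant E. coli-expressed Tdp1 (1 nM) preincubated with compound 15 min at RT, then 5'-biotin/3'-phosphotyrosine-FITC DNA substrate (15 nM) added for 5 min. AlphaScreen beads (10 ug/ml) added, 10 min RT; tyrosine-FITC cleavage read as signal loss.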
# DT40 TDP1 no CPT: qHTS for Inhibitors of human tyrosyl-DNA phosphodiesterase 1 (TDP1): qHTS in cells in absence of CPT. DT40 Tdp1-/- hTDP1 cells, no CPT, ATP luminescence, 48 h. Potency, µM (titrated, usually from 46.2 µM), inactives show at the top dose activity change, negative = growth inhibition, actives largely listed as inhibitors. actives 15% (n = 420,000); also: potency is read from the fitted curve at half-maximal effect; nearly all actives have a fitted effect of over 55% in size
#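 A cellular qHTS used chicken DT40 cells lacking endogenous Tdp1 but carrying stably transfected human TDP1. Compounds were applied without camptothecin, and cell growth kinetics were judged by ATP-dependent luminescence after ≥48 hr.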
# ELG1 DNA repair: qHTS screen for small molecules that inhibit ELG1-dependent DNA repair in human embryonic kidney (HEK293T) cells expressing luciferase-tagged ELG1; HEK293T ELG1-luciferase reporter, luminescence, 16 h; DNA damage induced by 5-fluorouridine; actives 2.3% (n = 330,000); AID 504467, 2011; Potency, µM (highest dose often 46.1 µM), inactives show at the highest dose activity change, negative = inhibition, hits mostly inhibitors; also: potency is read from the fitted curve at half-maximal effect; nearly all actives have a fitted effect of over 55% in size
#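 Step one: seed 2,000 cells per well. Step two: pin-transfer compound or DMSO alongside 5-fluorouridine. Step three: incubate 16 hr, 37 °C, 5% CO2. Step four: add ONE-Glo, wait 30 min, read luminescence.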
# Active calls of the source: *; u = inconclusive; x = no result given; [ ] = remark or other dose. Unless noted, calls follow the shape of the dose curve; as a rule, active = well fitted curve in the direction sought with a large enough effect; inconclusive = small, poorly fitted or top-dose-only effect, or another doubt; inactive = no such curve, though single readings can be large; an effect the other way counts as inactive or inconclusive. % is scaled to controls: 0 for no effect and ±100 for the full control effect.
SMILES,DT40 TDP1 CPT,Giardia killer,IL1B secr inh,TDP1 block,DT40 TDP1 no CPT,ELG1 DNA repair
C=CCNc1nc(NCc2cccc(OC)c2)c2sc(-c3ccccc3)cc2n1,5.8µM*,x,-107.7*,x,4.11µM*,x
Cc1ccc(-n2ncc3c(NCCC4=CCCCC4)ncnc32)cc1C,10.3µM*,x,x,7.8%,u,x
COc1ccccc1NC(=O)Cn1c(SCC(=O)N(C)c2ccccc2)nc2ccccc21,u,x,x,1.2%,u,x
CC(NN)c1ccccc1 (stereo unspecified),-7.4%,x,x,x,-11.3%,x
CCOC(=O)N1CCN(C(=S)Nc2cccc(C)c2)CC1,-5.6%,2.8,12.0,2.1%,7.0%,-5.7%
Cc1cccc(C(=O)OCC(=O)N2CCCC2=O)c1[N+](=O)[O-],-20.9%,7.1,10.6,-0.3%,-5.5%,2.5%
OC(c1ccccc1)c1nc(-c2cccs2)cs1 (stereo unspecified),u,x,-2.9,x,-26.1%,x
CN1CCc2ccc3c4c2[C@]1(C)Cc1cccc(c1-4)OCO3,x,x,x,15.0%,x,x
O=C(/C(=C(\O)c1ccccc1)c1nc2ccccc2[nH]1)c1ccccc1,-12.9%,-10.2,u,x,u,-20.3%
CCN1CCN(Cc2ccc(NC(=O)c3ccc(C)c(NC(=O)c4c[nH]c5cc(C(F)(F)F)ccc5c4=O)c3)cc2C(F)(F)F)CC1,4.61µM*,-24.4,-105.4*,-1.2%,4.11µM*,u
FC(F)Oc1ccccc1/C=N/n1cnc2ccccc21,u,-2.9,14.5,-2.7%,18.4µM*,u
CCOC(=O)c1sc2c(c1C)c(=O)n(Cc1ccccc1)c(=O)n2CCN(C)C,u,14.5,-18.9,x,-23.8%,u
CC(C)(C)OC(=O)N(CCc1ccccc1)Cc1ccc(OCc2cccc(NC(=O)/C=C/c3ccccc3)c2)cc1,-19.6%,9.0,-6.6,x,-24.2%,x
O=S(=O)(O)c1ccc(Cl)c(Cl)c1,0.0%,0.3,8.3,x,-10.0%,x
O=C(CC1Oc2ccccc2NC1=O)NCCCN1CCN(C2CCCCC2)CC1 (stereo unspecified),-0.6%,20.1,-5.8,x,-10.2%,x
CC(C)(C)NCC(O)CSc1nc(-c2ccc(C(N)=O)s2)cs1 (stereo unspecified),11.9%,x,x,x,-28.8%,x
CC(C)(C)OC(=O)N1CCCN(C(c2ccnc3ccccc23)c2nnnn2-c2ccc3c(c2)OCCO3)CC1 (stereo unspecified),u,x,-12.6,x,3.66µM*,x
Cc1ccc(Sc2sc(=O)n(C)c2S(=O)(=O)c2ccc(C)cc2)cc1,u,9.2,4.2,-3.4%,20.6µM*,-13.3%
COC(=O)c1ccc(COC(=O)C(NC(=O)Cc2ccccc2)C(C)C)cc1 (stereo unspecified),-27.3%,9.8,11.8,-19.9%,16.4µM*,-1.6%
O=C(Nc1ccccc1)N(Cc1c[nH]c2ccccc12)C1CCCCCC1,11.6µM*,x,x,4.7%,18.4µM*,x
CCOC(=O)C1=CCN(S(=O)(=O)c2ccccc2Cl)C1c1cccc(C)c1 (stereo unspecified),u,x,35.5,x,u,x
Cc1ccc2sc(N(CCCN(C)C)C(=O)CN3C(=O)c4ccccc4C3=O)nc2c1C,20.6µM*,-15.4,u,1.2%,20.6µM*,u
OCCN(Cc1ccccc1)C(=S)Nc1ccc(Cl)cc1Cl,u,1.0,-56.0*,5.4%,u,13.6%
Cc1ccc(-c2cc(NC=O)c3ncc(-c4cccc(C(=O)N(C)C)c4)n3c2)cc1,u,x,-14.0,x,u,x
Cc1nc2ccccc2c2oc(C(=O)NCCCN3CC(C)CC(C)C3)cc12 (stereo unspecified),u,-2.5,-18.8,1.2%,-24.4%,-5.2%
SMILES,DT40 TDP1 CPT,Giardia killer,IL1B secr inh,TDP1 block,DT40 TDP1 no CPT,ELG1 DNA repair
CCc1ccc(N(CC(=O)NC)S(C)(=O)=O)cc1,-6.5%,-5.6,7.3,0.0%,-2.2%,6.3%
COC(=O)/C(=C1/OC(=O)C(c2ccccc2)=C1O)c1ccccc1,5.6%[9.04 µM],x,x,0.6%,-9.7%[9.04 µM],x
CCOc1ccc(/C=N/NC(=O)c2cc(-c3cccn3C)n[nH]2)cc1,-19.4%,-10.4,-58.7*,6.3%,u,-12.7%
O=C(Nc1nc2ccccc2s1)c1cnccn1,u,-13.5,10.6,-1.1%,u,u
CC(C)CNC(=O)[C@H]1N2C(=O)c3ccccc3C2SC1(C)C (stereo partly specified),6.7%,0.5,11.4,x,11.5%,-4.4%
CC(Nc1nc(-c2cccc(Br)c2)cs1)c1nc2cc(Cl)c(N3CCCCC3)cc2n1CCOCCO (stereo unspecified),u,5.1,-54.8*,x,u,u
CCOC(=O)C1=C(CSc2nc3ccccc3s2)NC(=O)NC1c1ccc(OC)cc1 (stereo unspecified),20.6µM*,0.7,-86.0*,3.9%,18.4µM*,u
COc1ccc(NC(=O)Cn2c(=O)oc3cc(S(=O)(=O)N4CCCCCC4)ccc32)cc1OC,16.4µM*,x,x,9.3%,13µM*,x
COc1ccc(CCNC(=O)CC(c2ccccc2)c2cc(C)ccc2O)cc1OC (stereo unspecified),25.9µM*,13.6,0.0,x,13µM*,u
O=C(CCCN1C(=O)/C(=C\c2cccs2)SC1=S)NNC(=O)c1ccncc1,-21.1%,-13.5,5.1,2.6%,-25.3%,1.0%
CCOc1ccc(Nc2c3c(nc4ncnn24)CC(C)CC3)cc1 (stereo unspecified),u,24.1,20.3,0.0%,u,-3.6%
CC(C)(C)c1ccc(S(=O)(=O)N(CCCN2CCOCC2)Cc2cccs2)cc1,u,2.5,u,0.0%,16.4µM*,u
COc1cc2c(cc1OC)C(C)N(C(=O)c1cc3c(=O)oc4ccc(C)cc4c3s1)CC2 (stereo unspecified),13µM*,-18.6,-10.7,0.0%,14.6µM*,u
CCc1cc(-c2n[nH]c(C)c2-c2ccccc2Cl)c(O)cc1OC,u,12.4,18.8,x,-28.9%,-3.6%
O=C(Nc1ccc(C(F)(F)F)cc1)C1(c2cccs2)CCOCC1,u,x,x,-2.6%,23.1µM*,x
CC1CCN(CCCNC(=O)CCc2nnc3n(CCc4ccccc4)c(=O)c4ccccc4n23)CC1,u,2.4,u,0.9%,16.4µM*,u
COc1ccc2c(c1)c(C(C)=O)c(C)n2C,6.7%,-15.6,-7.7,x,u,-10.1%
